Screening results deposited in PubChem BioAssay by several laboratories.
hDAT+cocaine: changed hDAT dopamine uptake under cocaine IC80, either direction, primary screen, cocaine antagonist project, cell-based, LLC-PK1 hDAT, [14C]-dopamine uptake, MLSMR. Sodium-dependent dopamine transporter (Homo sapiens), Q01959. LLC-PK1 hDAT cells, [14C]-dopamine uptake with cocaine IC80; actives deviate in either direction. B-score at 10 µM. 110,000 compounds, 1.3% hits. AID 449768, 2010;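 active = Z score or B-score, a plate-position-corrected score, falls beyond the plate's 99.7% confidence bounds, in either direction; inactive = both scores lie inside the 99.7% bounds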;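 note: scored against the spread of the other compound wells on the same plate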
Target sequence (Q01959 whole entry, looked up): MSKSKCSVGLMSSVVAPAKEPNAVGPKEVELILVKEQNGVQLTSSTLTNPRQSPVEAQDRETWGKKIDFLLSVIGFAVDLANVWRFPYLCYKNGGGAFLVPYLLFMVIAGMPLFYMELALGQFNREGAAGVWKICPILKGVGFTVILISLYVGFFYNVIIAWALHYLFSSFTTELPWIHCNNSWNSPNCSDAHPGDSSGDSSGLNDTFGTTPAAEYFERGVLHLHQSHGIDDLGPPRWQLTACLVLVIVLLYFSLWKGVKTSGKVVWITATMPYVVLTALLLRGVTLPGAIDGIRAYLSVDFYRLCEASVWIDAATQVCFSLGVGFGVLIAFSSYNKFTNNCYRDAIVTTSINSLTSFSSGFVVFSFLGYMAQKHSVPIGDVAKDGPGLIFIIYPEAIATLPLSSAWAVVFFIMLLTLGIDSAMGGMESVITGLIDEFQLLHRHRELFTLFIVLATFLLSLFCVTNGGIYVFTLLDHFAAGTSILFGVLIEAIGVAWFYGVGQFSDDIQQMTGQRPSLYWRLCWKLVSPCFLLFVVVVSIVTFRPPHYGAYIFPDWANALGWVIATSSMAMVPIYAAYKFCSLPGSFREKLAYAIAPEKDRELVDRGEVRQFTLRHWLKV
HCT116 PTEN-null: growth suppression of PTEN-null HCT116, primary screen, cell-based, CellTiter-Glo | HCT116 PTEN-null viability, 60 h; hits give low values | 140,000 compounds, 1.2% hits | viability, % at 10 µM;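 active = viability at or below a set limit, 4 SD under the median of all tested compounds, cut at about 3.7% in these data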;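 note: PTEN knockout HCT116 line with beta catenin targeted HCT116 as companion control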
WT yeast gro inh: growth inhibition of WT strain, primary screen, mitochondrial fusion inhibitor project, WT and mutant strains, chemical genetic; mitochondrial fusion phenotypic screen; inhibition, % at 10 µM; 190,000 compounds, 2.1% hits; in the data active = inhibition above about 58%; tested in S. cerevisiae
HCT116 bCat-KO: primary screen for growth suppressors in beta-catenin knockout HCT116 cells (colon tumor, human). HCT116 beta-catenin knockout viability, CellTiter-Glo, 60 h; hits give low values. viability, % at 10 µM. 140,000 compounds, 1.5% hits. AID 818, 2007;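 active = viability at or under a set limit, the compound median less 4 SD, cut at about 6% in these data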;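 note: 0% = Hyamine 1622 control at 20 µM and 100% = untreated cell control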
* marks the source's active call; other numbers are inactive results; . = no result shown. Most compounds without a hit are left out; they make up all but 3.6% or so of the library.

SMILES	hDAT+cocaine	HCT116 PTEN-null	WT yeast gro inh	HCT116 bCat-KO
Cc1nn(Cc2ccc(C(=O)Nc3ccccc3C(F)(F)F)o2)c(C)c1Br	-0.29	45	36	52
O=[N+]([O-])c1cccc(-c2nc(-c3cccs3)c(-c3cccs3)[nH]2)c1	0.047	48	38	43
CSc1cccc(NC(=S)N(CCCN2CCCC2)Cc2cccs2)c1	.	.	-11	.
CCOC(=O)N1CCN(C(=O)C2CCCCC2)CC1	-2.6*	89	-31	87
CCCn1c(SCC(=O)N2N=C3/C(=C/c4ccc(OC)cc4)CCCC3C2c2ccc(OC)cc2)n[nH]c1=O (centres undefined)	.	68	34	80
Cc1oc2ccc(OC(=O)c3cccs3)cc2c1C(=O)OC(C)C	.	95	71*	95
COc1ccc(C2c3c(ncn(CCN4CCOCC4)c3=N)Oc3ccc4ccccc4c32)cc1 (centres undefined)	3.4*	1.1*	6	1.5*
C=CCSc1nnc(NC(=O)COc2ccc3ccccc3c2)s1	-0.13	85	86*	82
CC1=CC(C)(C)Nc2ccc(OC(=O)CN3C(=O)c4ccccc4C3=O)cc21	.	1.5*	-2	1.4*
OC(COCC(F)(F)C(F)(F)C(F)(F)C(F)F)Cn1c2ccc(Cl)cc2c2cc(Cl)ccc21 (centres undefined)	.	1.7*	86*	2.2*
CCn1cc(C(=O)O)c(=O)c2cc(F)c(N/N=C/c3ccccc3[N+](=O)[O-])cc21	.	5	9	4.1*
O=C(/C(=C/O)N=Nc1cccc(C(F)(F)F)c1)c1ccccc1	.	.	95*	.
Fc1ccc(Cn2nnc(-c3ccc(CN4CCOCC4)cc3)n2)cc1	-8*	90	23	90
S=C(Nc1ccc2nc(-c3ccccn3)c(-c3ccccn3)nc2c1)N1CCCCC1	.	.	1	.
CC12CCC(C(=O)NCc3cccnc3)(OC1=O)C2(C)C (centres undefined)	-0.27	96	-1	94
CC1CC(C)(C)N2C(=O)C3(Nc4ccccc4S3)c3cccc1c32 (centres undefined)	0.51	71	67*	74
CCCOc1ccc(N2C(=O)CC(S/C(N)=N/N=C(\C)c3cccs3)C2=O)cc1 (centres undefined)	-1.4	92	-15	99
O=[N+]([O-])c1cc(/C=N/O)ccc1Oc1cccc(Cl)c1	.	.	72*	.
O=C(Cn1sc2ccccc2c1=O)NC12CC3CC(CC(C3)C1)C2	-0.51	1.1*	-1	0.7*
COc1ccc(N2CC(NC(=O)N(C)CCC#N)CC2=O)cc1 (centres undefined)	.	.	-9	.
COc1ccc(OC)c(-c2nc(CN3CCCCC3c3cccnc3)c(C)o2)c1 (centres undefined)	.	.	4	.
Cc1[nH][nH]c(=O)c1C(c1c(C)[nH][nH]c1=O)c1cn(Cc2ccc(Cl)c(Cl)c2)c2ccccc12	.	5	71*	8
C=CCc1cccc(/C=N/NC(=O)CNc2ccccc2)c1O	-0.033	3.0*	-11	3.7*
CC(C)SCc1cc(N2CCCC2)nc(-c2ccccc2)n1	.	.	58*	.
CC(C)C(=O)N1CCN(c2ccc(NC(=O)c3ccc4c(c3)OCCO4)cc2Cl)CC1	0.29	1.7*	43	1.3*
SMILES	hDAT+cocaine	HCT116 PTEN-null	WT yeast gro inh	HCT116 bCat-KO
CCCN(CC(=O)Nc1ccccc1C)C(=O)CCl	.	.	-19	.
CN(NC(=O)/C=C/C(=O)O)c1ncc(C(F)(F)F)cc1Cl	.	.	-9	.
COc1ccccc1CNC(=O)CSc1nnc2c(Cl)cc(C(F)(F)F)cn12	.	96	11	98
O=C1OC(c2ccccc2)=C/C1=C/c1cccs1	.	96	19	96
Cc1ccc(C(C(=O)NC(C)(C)C)N(Cc2cccs2)C(=O)c2ccc3c(c2)OCCO3)cc1 (centres undefined)	.	58	72*	56
CCCCCCNS(=O)(=O)c1ccc(NC(=O)C2CCCO2)cc1 (centres undefined)	.	82	-4	79
O=C(CSc1nc(-c2cccs2)cc(C(F)(F)F)n1)Nc1cc(OCC(F)(F)F)cc([N+](=O)[O-])c1	.	9	20	2.1*
CCC(=O)NNc1ccc(Br)cc1	.	.	69*	.
CN(C)c1nc(-c2ccccn2)nnc1-c1ccccc1	0.84	14	61*	13
O=C(/C=C/c1ccc(Cl)cc1Cl)NCCSCc1ccccc1	.	91	59*	100
CC(=O)Nc1ccc(NC(=O)c2ccccc2N(C)S(C)(=O)=O)cc1	0.21	104	2	90
CC1=C(CC(=O)c2ccc(Cl)cc2)C(=O)c2ccccc2C1=O	0.54	1.9*	44	3.7*
Cc1ccc(-n2nnnc2-c2nc3ccccc3s2)cc1	.	99	3	93
O=C(NCc1ccccc1)c1ccc(C(=O)N(C2CCCCC2)C2CCCCC2)cc1	1.7	79	62*	78
COc1cccc(CNC(=O)CCC2CCCN(C(=O)c3ccc(OC)c(F)c3)C2)c1 (centres undefined)	.	.	0	.
O=C(NCCC1=CCCCC1)C(=O)NCc1ccccc1Cl	-0.91	80	26	75
O=C(N/N=C/c1cc([N+](=O)[O-])ccc1N1CCNCC1)c1ccc([N+](=O)[O-])cc1	0.071	1.1*	15	1.6*
CCOc1ccccc1N1CCN(C(=O)Nc2cccc(Cl)c2)CC1	0.74	80	-20	81
Oc1ccc(N2CCN(C(=S)NCCc3ccccc3)CC2)cc1	-0.15	57	8	45
COCCCC1CCN(Cc2nc(-c3ccccc3)no2)CC1	.	.	1	.
CCCCc1ccc(NC(=S)NCc2ccccc2OC)cc1	.	.	65*	.
O=C(NC1CCCCCC1)C(=S)NCc1ccccc1	.	.	73*	.
Cc1ccc(Cl)cc1NC(=O)COC(=O)c1ccc(COc2ccc3c(C)cc(=O)oc3c2)cc1	.	93	12	111
O=C(NC1CC1)C1=C[C@@H](c2c[nH]c3ccccc23)C[C@@H](OCc2ccc(CO)cc2)O1	2.3	.	.	.
c1ccc(-c2cc3c(ccc4nonc43)nn2)cc1	-0.043	86	-6	87
SMILES	hDAT+cocaine	HCT116 PTEN-null	WT yeast gro inh	HCT116 bCat-KO
COc1ccc(N=Nc2nc(-c3ccccc3)c(-c3ccccc3)[nH]2)cc1	.	59	48	73
COc1ccc(OC)c2[nH]c(=O)c(CCNC(=O)Cc3cccs3)cc12	.	.	11	.
Cc1cccc(Nc2nc(N)c([N+](=O)[O-])c(N3CCCC(C)C3)n2)c1 (centres undefined)	.	2.8*	93*	9
COc1cc(NC(=S)N2CCC(C(N)=O)CC2)c(OC)cc1Cl	.	.	4	.
Cc1cc(NC(=O)c2sccc2C)n(-c2nc3ccccc3[nH]2)n1	.	.	79*	.
Cc1cccc(C)c1OCCOC(=O)c1n[nH]c2ccccc12	.	.	67*	.
Cc1ccc(-c2cc3c(N=O)c4ccccc4c-3n[nH]2)cc1	.	.	64*	.
O=C(COC(=O)c1ccncc1)Nc1cc(Cl)ccc1Cl	-0.45	104	2	96
CCCCCCc1cc2cc(C(=O)NCc3ccccc3)c(=N)oc2cc1O	-0.56	94	12	99
COc1cc(OC)c(C(=O)OCC(=O)N(Cc2ccccc2)C(C)(C)C)cc1OC	.	.	5	.
Cn1c(N/N=C/c2ccccc2)nc2sc3c(c2c1=O)CCC3	0.11	74	62*	77
